Screens deposited in PubChem by National Center for Advancing Translational Sciences (NCATS).
In the library only some 8.7% were active in any assay of this set; here they are far more common.
BAZ2B block – blocks human BAZ2B; Q9UIF8; AlphaScreen BAZ2B-H3K14Ac peptide displacement; Potency, µM (series often up to 114 µM), inactives show top-dose activity change, negative = inhibition, hits mostly inhibitors; 360,000 tested, 4.4% active; AID 504333; also: % is scaled to controls: 0 for no effect and ±100 for the full control effect; nearly all actives have a fitted effect of over 60% in size
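AlphaScreen luminescence quantifies BAZ2B engagement of H3K14Ac peptide; the protein and biotinylated peptide are both at 50 nM final, buffer PBS pH 7.4 with 0.01% Tween-20, all steps at room temperature.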
12-LOX inh – blocks human arachidonate 12S-lipoxygenase; P18054; purified 12hLO, xylenol orange hydroperoxide absorbance; Potency, µM (titrated, usually from 108 µM), for inactives: at the top dose activity change, negative = inhibition, hits mostly inhibitors; 580,000 tested, 1.1% active; also: % is scaled to controls: 0 for no effect and ±100 for the full control effect
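Purified human 12hLO at 150 nM in 25 mM Hepes, 0.01% Triton X-100, pH 7.0, preincubated 15 min at room temperature with compound. Reaction started with 40 uM arachidonic acid, 30 min at room temperature. Hydroperoxide measured by Fe-xylenol orange, 573/405 nm absorbance ratio.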
JMJD2A Tudor – inhibitors of human JMJD2A Tudor domain | O75164 | AlphaScreen JMJD2A-Tudor / H3K4me3 peptide binding | Potency, µM (titrated, usually from 114 µM), for the others: at the highest dose activity change, negative = inhibition, actives largely listed as inhibitors | 390,000 tested, 4.4% active | AID 504339; also: % is scaled to controls: 0 for no effect and ±100 for the full control effect; nearly all actives have a fitted effect of over 50% in size
HP1b chromo inh – blocks HP1-beta chromodomain binding to methylated histone tails | P83916 | AlphaScreen HP1-beta / biotin-H3K9me3 peptide binding | Potency, µM (top dose mostly 114 µM), for the others: top-dose activity change, negative = inhibition, actives largely listed as inhibitors | 390,000 tested, 0.56% active | AID 540317; also: nearly all actives have a fitted effect of over 70% in size
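HP1-beta protein (50 nM final) preincubated 30 min at room temperature with biotinylated H3(1-18)K9me3 peptide (50 nM) in PBS pH 7.4, 0.01% Tween-20, then compound added for 30 min. AlphaScreen streptavidin donor/nickel chelate acceptor beads (10 ug/mL final), 30 min dark, luminescence read.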
G9a inh – blocks human histone lysine methyltransferase G9a; G9a H3K9 monomethylation, AlphaScreen, 2 h; Potency, µM (top dose mostly 102 µM), inactives show top-dose activity, negative = inhibition, hits mostly inhibitors; 350,000 tested, 8.8% active; AID 504332; also: % is scaled to controls: 0 for no effect and ±100 for the full control effect; nearly all actives have a fitted effect of over 75% in size
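Signal arises when biotinylated H3K9 peptide, once monomethylated, bridges streptavidin donor and antibody-captured acceptor beads. Enzyme at 20 nM was preincubated 15 min with test compounds; peptide 500 nM and SAM 20 uM then reacted for 2 h.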
Sfp PPTase inh – inhibitors of Bacillus subtilis Sfp phosphopantetheinyl transferase | Q9F4F7 | 310,000 tested, 3.5% active | Biochemical Sfp PPTase activity, qHTS | Potency, µM, for the others: largest response in the series, negative = inhibition, usual class: inhibitors;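 also: the enzyme is Sfp with the accession as filed and its product quenches rhodamine fluorescence; 0% = enzyme reaction without inhibitor and -100% = no enzyme wells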
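Fluorescence-quenching assay with 15 nM Sfp, 5 uM rhodamine-CoA and 12.5 uM BHQ-2-labelled ybbR peptide in pH 7.6 Hepes/MgCl2 buffer. Enzyme was pre-incubated with compound for 15 min at room temperature. Rate was taken from the 30-min fluorescence change (525/598 nm).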
Numbers without * were called inactive; ? = inconclusive; · = no result shown; [ ] = dose if it differs, or a comment. Calls follow the shape of the dose curve; as a rule, active = well fitted curve in the direction sought with a large enough effect; inconclusive = small, poorly fitted or top-dose-only effect, or another doubt; inactive = no such curve, though single readings can be large; an effect the other way counts as inactive or inconclusive. Potency is read from the fitted curve at half-maximal effect.

SMILES	BAZ2B block	12-LOX inh	JMJD2A Tudor	HP1b chromo inh	G9a inh	Sfp PPTase inh
CCOC(=O)c1c(C)oc2ncnc(N3CCN(c4ccccc4)CC3)c12	-13.6%[57.1 µM]	-8.8%	-29.8%	-5.7%	-10.8%[59 µM]	·
CCOC(=O)CC(=O)CSc1nc2c(cc1C#N)CCCCC2	4.0%	?	50.1µM*	74.3%	7.94µM*	?
CCOC(=O)c1[nH]c(C)c(/C(O)=C2\C(=O)C(=O)N(CCN(C)C)C2c2ccc(C)o2)c1C (stereo not drawn)	-34.7%	-20.8%	?	5.8%	39.8µM*	-1.7%
O=c1[nH]n(-c2ccccc2)c(=O)c2ccccc12	11.7%	2.7%	-18.6%	3.6%	2.6%	-2.6%
CCn1c(C)cc(/C=C2/NC(=O)N(Cc3ccccc3F)C2=O)c1C	-35.9%	?	?	17.2%	-21.1%	6.3%
O=C(O)c1ccc(N2C(=O)c3cccc4cccc(c34)C2=O)cc1	21.3%	-2.5%	-11.7%	34.1%	·	7.3%
CCN(CCCNC(=O)COc1cc(=O)n(C)c2ccccc12)c1cccc(C)c1	50.1µM*	-3.8%	?	-1.4%	35.5µM*	7.6%
CC(C)(C)c1ccc(S(=O)(=O)NC(Cc2ccccc2)C(=O)O)cc1 (stereo not drawn)	-34.1%	-8.7%	-12.2%	?	79.4µM*	?
O=[N+]([O-])c1cc([N+](=O)[O-])c2c(=Nc3ccccc3)n(-c3ccccc3)n(O)c2c1	20µM*	0.0%	?	?	35.5µM*	?
CCn1c(CSc2n[nH]c(N)n2)nc2cc(C(=O)O)ccc21	?	-2.2%	?	46.6%	39.8µM*	79.4µM*
COc1ccc(N2CCN(C(=O)c3ccc(N(C)S(=O)(=O)c4ccc(C)cc4)cc3)CC2)cc1	?	-14.5%	?	?	-3.8%[0.501 µM]	1.3%
Cc1ccc(C(=O)c2sc(Nc3ccc(Cl)cc3C)nc2N)cc1	·	28.2µM*	·	·	·	·
Cc1ccc(NC(=O)Nc2c(C)n(C)n(-c3ccccc3)c2=O)cc1	-11.4%	4.3%	-1.4%	17.0%	14.2%	1.8%
O=C(CCC(=O)c1cccs1)OCc1nnc(-c2ccccc2)o1	4.4%	17.6%	50.1µM*	?	13.6%[12.7 µM]	11.9%
COCc1noc([C@@H]2CC(F)(F)CN2C(=O)c2cccc(C#N)c2)n1	·	52.9%	·	·	·	·
CC(C)COc1ccc(C(=O)Nc2ccc(S(=O)(=O)Nc3ncccn3)cc2)cc1	0.1%	-10.6%	-15.0%	25.4%	-3.4%[59 µM]	·
Cc1nc(CN2CCCCC2)c(O)c(=O)[nH]1	·	-0.2%	25.1µM*	-16.0%	·	·
CCCC(=O)N1c2ccccc2-c2nnc(SC)nc2OC1C (stereo not drawn)	·	-1.4%	·	·	·	·
Cc1cccc(CN(C)C(=O)c2cc(-c3cnc(C)nc3)nc3cc(F)ccc23)n1	·	23.8%	·	·	·	·
CCn1c(C)csc1=NC(=O)c1ccccc1	8.0%	0.0%	7.9%	27.9%	8.6%	1.4%
CCOC(=O)COc1ccccc1/C=C\[N+](=O)[O-]	-29.6%	·	-14.9%	24.7%	3.55µM*	14.1µM*
Cc1cc(C)c(NC(=O)c2c[nH]c(=S)n2-c2ccc(F)cc2)c(C)c1	-21.1%	?	?	27.8%	2.82µM*	-11.0%
Cc1sc(N)nc1-c1c(C)n(C)c2ccccc12	?	?	-31.0%	2.0%	44.7µM*	-4.5%
CC(=O)c1ccc(N2CCN(C(=S)NCc3ccco3)CC2)cc1	-30.1%	-6.4%	-4.5%	3.4%	56.2µM*	4.8%
C=CCn1c(N2CCN(c3ccccc3)CC2)nc2c1c(=O)n(C)c(=O)n2C	·	-2.3%	·	·	·	·
SMILES	BAZ2B block	12-LOX inh	JMJD2A Tudor	HP1b chromo inh	G9a inh	Sfp PPTase inh
Cn1c(C(=O)NCc2ccc3c(c2)OCO3)cc2sccc21	?	1.7%	?	-0.9%	?	-6.9%
CCCC[C@@H]1C=C(C(=O)O)[C@H](c2ccc(C)cc2)N1S(=O)(=O)c1ccc(C)cc1	·	0.0%	-12.3%	15.9%	·	·
N#Cc1ccc(Nc2ccccc2)c(N)c1	-11.7%	?	-14.5%	16.4%	·	-16.0%
O=C(Cn1cnnn1)N1C[C@@H](COCC2CC2)[C@H](c2ccncc2)C1	·	2.6%	·	·	·	·
O=C(NNC(=S)NCc1ccc(Cl)cc1)c1ccc(Br)o1	-9.0%	7.2%	-31.8%	13.1%	·	2.7%
O=C(C1=NO[C@@H]2CN(c3ccc(OC(F)(F)F)cc3)C[C@H]12)N1CCOCC1	·	-8.8%[176 µM]	·	·	·	·
Cc1cc(C(=O)COC(=O)c2ccc([N+](=O)[O-])o2)c(C)n1CC1CCCO1 (stereo not drawn)	?	3.9%	-27.3%	10.3%	44.7µM*	-3.0%
COc1ccc(CNS(=O)(=O)CCNC(=O)c2ccccc2)cc1	6.7%	-0.1%	-6.8%	30.7%	-5.8%	·
S=C(c1ccc(Br)cc1)N1CCN(Cc2ccccc2)CC1	?	-24.1%	?	-34.6%	·	11.2µM*
Cc1cc(OC(=O)c2ccc(S(=O)(=O)N3CCOCC3)cc2)c([N+](=O)[O-])c(=O)[nH]1	?	-16.0%	-16.0%	35.6%	56.2µM*	16.7%
O=C(O/N=C1\CCCCC1c1ccc([N+](=O)[O-])cc1[N+](=O)[O-])c1c(F)cccc1F (stereo not drawn)	?	-13.1%	44.7µM*	-31.1%	39.8µM*	?
CCOc1ccc(C(=O)CCNC(Cc2cnc[nH]2)C(=O)O)cc1 (stereo not drawn)	17.8µM*	20.2%	?	18.8%	?	?
COCC(C)NCc1ccccc1C (stereo not drawn)	39.8µM*	?	6.31µM*	?	?	9.2%
NCCOc1ccc2c(c1)CCC2	·	18.8%	·	·	·	·
Cc1ccc(-c2ncc(C(=O)NCCC3=CCCCC3)c(-c3ccncc3)n2)cc1	·	3.9%	·	·	·	·
CCn1cc(CN(C)C(=O)CCC[C@@H]2[C@H]3CCCN4CCC[C@@H](CN2C)[C@@H]34)c(C)n1	·	107.1%	·	·	·	·
